Laboratory results taken from PubChem BioAssay (NCI).
“And” between values parts separate entries of the source, which are not always exact repeats. Identical values can stand only once. About 83,000 compounds went through this panel and 20% of them were active in at least one assay; those are over-represented in the sample as a whole.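 Assay: single dose, 48 h. Readout: percent growth (0 = no net growth; negative = cell death). Active: <10.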 A number with no mark means an inactive call. The source made the active and inactive calls.

Legend:
Assay in all cases: NCI-60 one-dose screen, 48 h (100 = growth as untreated, 0 = no growth, -100 = all killed)
Details in all cases: 10 µM unless noted
NCI/ADR-RES ovarian = test system: NCI/ADR-RES ovarian
T-47D breast = test system: T-47D breast
BT-549 breast = test system: BT-549 breast
MDA-MB-435 melanoma = test system: MDA-MB-435 melanoma
SW-620 colon = test system: SW-620 colon
MCF7 breast = test system: MCF7 breast
HCT-116 colon = test system: HCT-116 colon
HCC-2998 colon = test system: HCC-2998 colon
KM12 colon = test system: KM12 colon

SMILES | growth (NCI/ADR-RES ovarian) | growth (T-47D breast) | growth (BT-549 breast) | growth (MDA-MB-435 melanoma) | growth (SW-620 colon) | growth (MCF7 breast) | growth (HCT-116 colon) | growth (HCC-2998 colon) | growth (KM12 colon)
C/C(=C(\c1ccc(OCCN2CCOCC2)cc1)c1ccc(OC(=O)Cc2ccccc2)cc1)c1ccc(Cl)cc1 | 95.8% | 78% | 91.1% | 91.4% | 98.6% | 83.5% | 75.7% | 88.4% | 99.3%
S=P(SP(=S)(c1ccccc1)c1ccccc1)(c1ccccc1)c1ccccc1 | 104% | 103% | 109% | 97.5% | 99.3% | 112% | 109% | 104% | 105%
Oc1ccccc1C=NCCN=Cc1ccccc1O.[Fe] | 104% | 97.7% | 110% | 31.1% | 66.1% | 70.4% | 77% | 111% | 93%
CCN1C(=O)NC(=O)C(C)(N2C(=O)c3c(F)c(F)c(F)c(F)c3C2=O)C1=O (stereo not given) | 17.9% | 23.5% | 35.9% | 21.6% | -77.9% (active) | 13.3% | -38.8% (active) | 40.8% | -59.7% (active)
O=[N+]([O-])c1ccc(CI)cc1 | 70.9% | 73.3% | 98.6% | 90.4% | 26.4% | 21.7% | 1.59% (active) | 108% | 106%
CCC(=O)C(CC(C)N1CCCCCC1)(c1ccccc1)c1ccccc1 (stereo not given) | 102% | 95.3% | 97.4% | 98.3% | 99.1% | 81.8% | 72.1% | 97.7% | 107%
CCCn1cc2c3c(cccc31)[C@H]1C[C@@H](C)CN(C)[C@@H]1C2 | 78.8% | 72.6% | 89% | 112% | 90.1% | 85% | 53% | 95.7% | 97.6%
CCCN1C(=O)NC(=O)C(CC)(N2C(=O)c3c(F)c(F)c(F)c(F)c3C2=O)C1=O (stereo not given) | -28.5% (active) | -52.3% (active) | -78.8% (active) | -60.3% (active) | -92.9% (active) | -76.5% (active) | -78.2% (active) | -87% (active) | -96.2% (active)
CC(=O)Cc1ccc2c(c1)OCO2 | 103% | 103% | 106% | 105% | 110% | 115% | 102% | 102% | 96.1%
Cn1cc(-c2csc(-c3cn(CCCCN4CCOCC4)c4ccc(F)cc34)n2)c2cccnc21 | 76.8% | 76.9% | 65.3% | 38.1% | 19.7% | 78.4% | 83% | 92.4% | 52.5%
Cc1ccc(P(=O)(O)O)cc1 | 106% | 98.8% | 122% | 107% | 105% | 98.6% | 104% | 103% | 104%
COc1ccc(C(C#N)C(C)=O)cc1 (stereo not given) | 102% | 104% | 100% | 123% | 104% | 102% | 105% |  | 98.5%
CC(Oc1ccc(-c2ccccc2)cc1)C(=O)O (stereo not given) | 104% | 98.4% | 106% | 102% | 102% | 103% | 98.5% |  | 107%
OCCNC1CCCCC1 | 115% | 98.4% | 113% | 106% | 108% | 101% | 94.3% |  | 107%
CCCCOCCOP(=O)(OCCOCCCC)OCCOCCCC | 99.7% | 96.2% | 114% | 101% | 93.3% |  | 115% | 102% | 120%
CN(C)c1ccc([N+](=O)[O-])c([N+](=O)[O-])c1 | 104% and 97.9% | 105% and 97.2% | 90.5% and 105% | 99% and 97.1% | 101% and 111% | 83.6% and 91% | 98.2% and 102% | 96.6% and 107% | 109% and 112%
CN1CCN(c2ccc(Cl)cc2)CC1 | 70.1% | 90% | 83.2% | 97.8% | 46.5% |  | 31.4% | 105% | 100%
CC1=C(C)C(=O)O[C@@H]([C@](C)(O)[C@]2(O)CC[C@@]3(O)[C@@H]4C[C@H]5O[C@]56CC=CC(=O)[C@]6(C)[C@H]4CC[C@]23C)C1 | 42.6% | 0.829% (active) | -24.4% (active) | 3.13% (active) | -37% (active) | -16.3% (active) | -4.21% (active) | -69.8% (active) | -24.2% (active)
O=P(O)(Nc1ccccc1)Nc1ccccc1 | 76.9% | 97% | 100% | 88.5% | 86.2% | 97.3% | 89.1% |  | 95.9%
